Compounds without any hit were thinned out: in the full panel of roughly 83,000, 20% have a hit.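 Note: values are percent growth. 100 is the growth of untreated cells, values between 100 and 0 indicate rising inhibition; between -100 and 0 indicates cell death.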 Values without a mark were called inactive. The source made the active and inactive calls.

The experiment deals with MDA-MB-468 breast. Put plainly: NCI-60 one-dose screen, 48 h (100 = growth as untreated, 0 = no growth, -100 = all killed). The following applies: 10 µM unless noted. On the procedure:
Growth inhibition of the MDA-MB-468 human Breast tumor cell line is measured as a screen for anti-cancer activity. Cells are grown in 96 well plates and exposed to the test compound for 48 hours. Compounds are tested at a single concentration, which is 10^-5 M for most compounds. The reported endpoint is percent growth (GI% or GIPRCNT), where numbers from 0 - 100% represent growth inhibition, and numbers from -100% - 0 represent cell death. For example, a value of 40 represents 60% growth inhibition. A value of 0 means no net growth occurred over the course of the experiment. A value of -40 indicates 40% of cells at the beginning of the experiment died by the end of the experiment. A value of -100 means all cells are dead at the end of the experiment.
NCI-60 Human Tumor Cell Lines Screen was performed using the standard one-dose NCI protocol, which is described in more detail at https://dtp.cancer.gov/discovery_development/nci-60/default.htm.
Compounds with GIPRCNT values below 10 were considered active. Activity score was based on GIPRCNT using the following formula: […]
Score is 0 for GIPRCNT values of 100 or above, 50 for GIPRCNT values of 0, and 100 for GIPRCNT values of -100.
For `COc1ccc(C(=O)Nc2ncc(Cc3ccc(Cl)cc3)s2)cc1`, the growth is 24.6%.
As for `O=C(Nc1nc(-c2ccc(Br)cc2)cs1)c1cc(-c2ccc(Br)cc2)nc2ccc(Cl)cc12`, the figure is 102%; as for `Cc1ccc(C(=O)N(CCCN)[C@@H](c2nc3cc(Cl)ccc3c(=O)n2Cc2ccccc2)C(C)C)cc1`, -84.4% (active).
As for `O=C(Cn1c[n+](CC(=O)c2ccc(-c3ccccc3)cc2)c2ccccc21)Nc1cccc2cccnc12`, the figure is -6.11% (active); as for `CN(C)C(=O)c1cc2cnc(Nc3ccc(-c4csc5c(=S)cc(N6CCOCC6)oc45)cc3)nc2n1C1CCCC1`, 1.46% (active).
In the case of `BrC1CC(Br)c2c1c1c(c3c2C(Br)CC3Br)C(Br)CC1Br` (stereo not given), the growth is 79%.
As for `CC(=O)C(C(C)=O)c1nc2sc3cc(Cl)ccc3n2c(=N)c1C#N`, the figure is 41.7%; as for `CCOC(=O)c1c(C)oc2ncnc(Nc3ccc(NC(=O)Nc4ccc(CC)cc4)cc3)c12`, 128%; as for `COc1ccc(C(O)c2cc3c(N)c(C(=O)Nc4cccc(Cl)c4)sc3nc2C)cc1` (stereo not given), 22.4%.
As for `COc1ccc(C(=O)/C=C/c2cc3ccccc3[nH]c2=O)cc1`, the figure is 17.6%.
In the case of `CCN(CC)CCNc1ccc(C)c2sc3cc(C)ccc3c(=O)c12`, the growth was 66.5%.
On to `COc1ccc(-c2cc(-c3ccc(Cl)cc3)c(C#N)c(=O)n2Cc2ccc(C(=O)Nc3ccccc3N)cc2)cc1`, for which the growth is 63.8%.
As for `O=S(=O)(O)c1cccc(Nc2ccc3ccccc3c2)c1`, the figure is 105%; as for `CSc1nc(NCCN2CCOCC2)c(C#N)c(-c2cccc([N+](=O)[O-])c2)n1`, 113%; as for `O=C(O)Cc1ccc(Cl)cc1`, 106%.
The same measure for `CC[C@]12C=CCN3CC[C@@]4(c5cc(NC(=O)CCC(=O)O[C@H]6CC[C@H]7[C@@H]8CC[C@H]9CC(=O)CC[C@]9(C)[C@H]8CC[C@]67C)c(OC)cc5N(C)[C@H]4[C@@](O)(C(=O)OC)[C@@H]1OC(C)=O)[C@@H]32`: 73%; for `O=S(=O)(NCCNc1cc(-c2cn(-c3ccccc3)nc2-c2cccc(O)c2)ccn1)c1ccccc1`: 34.2%; for `COC12C=C/C(=C(/C(=O)OCCSc3ccnn3C)C(=O)CCCCCCCCC3(OC)C=C/C(=C(/C(=O)OCCSc4ccnn4C)C(=O)CCCCCCCC1)O3)O2`: -6.23% (active).
As for `COc1cc(C(=O)c2cnc(-c3c[nH]c4cccc(C)c34)[nH]2)cc(OC)c1OC`, the figure is 2% (active); as for `NS(=O)(=O)c1ccc(-n2nc(-c3ccccc3)ccc2=O)cc1`, 104%.
In the case of `Nc1ccc(C2=Nc3cccc4cccc(c34)S2)cc1`, the growth is 0.26% (active).
The same measure for `CNC(=O)c1cc(-c2ccc(NC(=O)Nc3ccc(N4CCOCC4)c(C(F)(F)F)c3)cc2)nc2cccnc12`: 29%; for `O=[N+]([O-])c1cccc(-c2nc3cc4nc5ccccc5[nH]c4cc3n2)c1`: 95.5%; for `C=CCN1C(=O)/C(=C\c2ccc3c(c2)CCC3)SC1=S`: 116%.
The same measure for `CCOC(=O)C1=C(C)N=C2Sc3ccccc3N2C1c1ccccc1` (stereo not given): 74.8%; for `COc1cc(/C(=C2/O[C@@H]([C@H]3COC(C)(C)O3)[C@H]3OC(C)(C)O[C@@H]23)c2ccc3c(c2)OCO3)cc(OC)c1OC`: 69.6%; for `NC(=O)c1ccc2nc3c(n2c1)C(=O)C(=O)c1ccccc1-3`: -57.7% (active).
On to `Cc1c(C)c(N2C(=O)C=CC2=O)c(C)c(C)c1N1C(=O)C=CC1=O`, for which the growth was 96.5%.
The same measure for `O=C(Nc1ccc(-n2cc(-c3ccncc3)c(-c3ccc(Cl)c(O)c3)n2)cc1)Nc1ccc(Cl)c(C(F)(F)F)c1`: -19.8% (active).
`O=C1Nc2ccccc2/C1=C/c1cn(C(=O)c2ccc(Cl)cc2)c2ccccc12`: the growth was 97.6%.
Turning to `Cc1ccc(S(N)(=O)=O)cc1Cl`, the growth is 111%.
For `Cc1ccnc(NC(c2ccccc2)c2ccc3cccnc3c2O)c1` (stereo not given), the growth was 24.9%.
As for `COC(=O)c1c2c(n3ccccc13)C(=O)c1ccccc1C2=O`, the figure is 95.7%; as for `O=C(O)C(Cc1ccccc1)N1C(=O)/C(=C/C(Cl)=C/c2ccc([N+](=O)[O-])cc2)SC1=S` (stereo not given), -12.8% (active); as for `COC(=O)C(N)CC(C)C` (stereo not given), 98%.
On to `COc1cc(C(=O)Nc2cc3c(cc2Oc2cc(C)cc(C)c2)C(=O)N(C)[C@@H](CC(=O)N(C)O)C(=O)N3)c(Br)c(OC)c1OC`, for which the growth is -41.6% (active).
The same measure for `NC(N)=NS(=O)(=O)c1ccc(N=NC2C(=O)NN(c3ccccc3)C2=O)cc1` (stereo not given): 96.6%; for `COc1c(C(NC(=O)c2ccccc2)c2sccc2C)cc(Cl)c2cccnc12` (stereo not given): 102%.
As for `Cc1ccc2c(c1)Nc1ccc(C)cc1C2(C)C`, the figure is 101%.
As to `O=C1Nc2ccc(F)cc2/C1=N/c1nnc(Sc2ccccc2)s1`, the growth was -0.912% (active).

The values are drawn from PubChem BioAssay (NCI).
